Assay results reported in PubChem BioAssay AID886 (National Center for Advancing Translational Sciences (NCATS), 2007).
Values joined by “and” are separate entries in the source; they are usually repeats but may differ in a detail not shown here. Identical values can stand only once. Among all 73,000 compounds or so, about 2,500 (3.4%) were called active. Roughly 7% stayed inconclusive and do not appear here. Calls come from the whole dose curve; as a rule, active = well fitted inhibition curve with a large enough effect; inconclusive = small, poorly fitted or top-dose-only effect; inactive = no such curve, though single readings can be large or run the other way. The full list was thinned out, with actives kept by preference. More than one record can exist for a structure, and the calls need not agree.

The compounds below were run against 3-hydroxyacyl-CoA dehydrogenase type-2 (Homo sapiens) (UniProt Q99714) (assay: qHTS Assay for Inhibitors of HADH2 (Hydroxyacyl-Coenzyme A Dehydrogenase, Type II)). Conditions: recombinant HADH2, NADH fluorescence, beta-hydroxybutyryl-CoA; series mostly up to 57.1 µM; activity change, negative = inhibition: at the top concentration.
Sequence of 3-hydroxyacyl-CoA dehydrogenase type-2 (Homo sapiens) (Q99714 whole entry, looked up): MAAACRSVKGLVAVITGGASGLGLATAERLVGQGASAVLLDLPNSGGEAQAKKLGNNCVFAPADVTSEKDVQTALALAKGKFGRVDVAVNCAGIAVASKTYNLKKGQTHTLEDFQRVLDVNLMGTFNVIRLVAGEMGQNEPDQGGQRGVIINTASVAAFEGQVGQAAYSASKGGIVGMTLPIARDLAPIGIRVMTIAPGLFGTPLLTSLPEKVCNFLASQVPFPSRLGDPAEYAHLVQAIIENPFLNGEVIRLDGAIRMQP
Sequence of 3-hydroxyacyl-CoA dehydrogenase type-2 (Homo sapiens) (Q99714 whole entry, looked up): as above
Summary of the method: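 Buffer 100 mM Tris-HCl pH 9.0/0.01% Tween-20; HADH2 20 nM; NAD+ 1 mM; beta-hydroxybutyryl-CoA 90 uM (all final). 15 min cpd preincubation, RT.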
% is set by controls: 0 for no effect and ±100 for the full control effect; potency is the fitted concentration of half-maximal effect.
Note: nearly all actives have a fitted effect of over 60% in size.

Row | Compound | Potency | activity change, negative = inhibition
1 | CCN1C(=O)/C(=C\N2CCN(c3cccc(Cl)c3)CC2)SC1=S | – | -1.99% (inactive)
2 | COCCCn1c2nc3ccccc3nc2c2c(=O)n(Cc3ccc(Cl)cc3)c(C)nc21 | – | 12% (inactive)
3 | Oc1c(Cl)cc(Cl)c(Cl)c1Cc1c(O)c(Cl)cc(Cl)c1Cl | 7.94 µM (active) | –
4 | COc1ccc(-c2nc3cnc(Oc4ccccc4)nc3n(Cc3cccs3)c2=O)cc1 | – | 0.264% (inactive)
5 | Cc1ccc(OCC(=O)Nc2ccc(-c3nnc(-c4ccco4)o3)cc2)cc1 | – | 13.8% (inactive)
6 | O=C(O)c1cccc(S(=O)(=O)NCCO)c1 | – | -11.5% [at 11.4 µM] (inactive)
7 | COC(=O)[C@@]1(C)C=C[C@@H](Cc2ccccc2)N1C(C)=O | – | 2.32% (inactive)
8 | COC(=O)[C@H]1C[C@@H]1[C@H](NC(=O)Oc1ccc(F)cc1)c1ccccc1 | – | 3.03% (inactive)
9 | CC(C)c1ccc2c([Si](C)(C)C)c3c(nc2c1)-c1cccc(=O)n1C3 | – | 34.4% (inactive)
10 | CCCOc1ccc(C2c3c(oc4cc(C)c(C)cc4c3=O)C(=O)N2CCCN2CCOCC2)cc1 (centres undefined) | inactive | –
11 | C#CCC(C(=O)OC)(C(=O)OC)C(C[N+](=O)[O-])c1ccccc1 (centres undefined) | – | 1.44% [at 11.4 µM] (inactive)
12 | Cn1c(C(=O)NCCc2ccsc2)cc2c(=O)n(C)c3ccccc3c21 | – | 11.1% (inactive)
13 | O=C(O)CC(C(=O)O)C(CC(=O)O)C(=O)O (centres undefined) | – | 2.27% (inactive)
14 | CN1CCc2nc(-c3ccccc3)c(-c3ccccc3)cc2C1 | – | -8.44% [at 11.4 µM] (inactive)
15 | O=C(O)c1nccnc1C(=O)Nc1ccc(Br)cn1 | – | -0.545% (inactive)
16 | CCCc1[nH]nc2c1C(C1CC=CCC1)C(C#N)=C(N)O2 (centres undefined) | – | -5.39% (inactive)
17 | O=c1[nH]c(-c2ccccc2)c(-c2ccccc2)[nH]1 | 3.16 µM (active) | –
18 | Cc1cc2c(cc1C)NC1=C(N2)O[C@H](c2c[nH]c3ccc(COc4ccccc4)cc23)C1=O | – | 0.634% [at 11.4 µM] (inactive)
19 | CN1CCCc2cc(C#N)c(=O)[nH]c21 | 3.16 µM (active) | –
20 | CC(C)[C@H](CO)Nc1nc(Nc2cc(N)cc(Cl)c2)c2ncn(C(C)C)c2n1 | – | -27.7% (inactive)
21 | C[C@H](CCC(=O)NCC(=O)O)[C@H]1CC[C@H]2[C@H]3[C@@H](C[C@@H](O)[C@]12C)[C@]1(C)CC[C@H](O)C[C@@H]1C[C@@H]3O | – | 2.57% [at 25.6 µM] (inactive)
22 | Cc1cc(C)c2c(n1)nn1c(N3CCOCC3)cc(C)nc21 | 25.1 µM (active) | –
23 | COc1cccc(Cn2c(=O)c(-c3ccccc3)nc3cnc(OC)nc32)c1 | – | 2.81% (inactive)
24 | Nc1ccc(-c2nnc(-c3ccc(-c4ccccc4)cc3)o2)cc1 | 31.6 µM (active) | –
25 | CCCc1nc2ccccc2c(=O)n1/N=C/c1ccc(O)c(O)c1 | – | 3.33% (inactive)

Row | Compound | Potency | activity change, negative = inhibition
26 | CCN1CCCC1CNC(=O)c1cc2c(=O)n(C)c3ccccc3c2n1C (centres undefined) | 31.6 µM (active) | –
27 | COc1ccccc1N1CCN(CCN2C(=O)c3ccccc3C(C)(C)C2=O)CC1 | – | 5.74% (inactive)
28 | COc1ccccc1C(=O)n1nc(-c2ccccc2)nc1N | – | 0.521% (inactive)
29 | C[C@@H]1CC[C@H]2[C@H](C)[C@H]3[C@H](C[C@H]4[C@@H]5CC=C6C[C@@H](O)CC[C@@]6(C)[C@@H]5C[C@@H](O)[C@]34C)N2C1 | – | -8.91% [at 11.4 µM] (inactive)
30 | CCC[C@@H]1C[C@@]1(CCC)C(NS(=O)(=O)c1cccc2cccnc12)c1ccc(Cl)cc1 (some centres undefined) | – | -3.66% (inactive)
31 | N#Cc1ccccc1-n1c(N)c(C(=O)N2CCCC2)sc1=S | 2.51 µM (active) | –
32 | N#C/C(=C\c1ccc(O)c(O)c1)C(=O)NCc1ccccc1 | inactive and 15.8 µM (active) | –
33 | Fc1ccc(-c2nnc3sc(-c4ccc5c(c4)OCO5)nn23)cc1 | 25.1 µM (active) | –
34 | CCCN1C2=C(C(=O)CCC2)C(c2ccc(O)c(Br)c2)C2=C1CCCC2=O | 15.8 µM (active) | –
35 | C/C=C/C=C/C(=O)O | – | -5.22% (inactive)
36 | COc1ccc(CNc2ncnc3ccc(-c4cccnc4)cc23)c(OC)c1 | – | -13.9% (inactive)
37 | O=C(O)c1ccc(Cl)c(S(=O)(=O)Nc2ccccc2Cl)c1 | – | 0.423% (inactive)
38 | CS(=O)(=O)N1CCC2(CC1)CN(Cc1ccccc1)C2 | – | 3.96% (inactive)
39 | CC[C@@H]1Cc2cc(O)ccc2C2=C1c1ccc(O)cc1C[C@H]2CC | 25.1 µM (active) | –
40 | COc1ccc(C(=O)n2nc(-c3ccc(Cl)cc3)nc2N)cc1OC | – | 20% (inactive)
41 | O=C(Nc1nncs1)c1ccccc1NS(=O)(=O)c1cccs1 | 31.6 µM (active) | –
42 | Cc1nc2cnc(N3CCN(C)CC3)nc2n(C[C@H]2CCCO2)c1=O | – | 75.2% (inactive)
43 | Cc1cc(C)cc(C#CC2C=CC(Oc3ccc(C4CCCC4)cc3)C(CO)O2)c1 (centres undefined) | – | 10.7% [at 11.4 µM] (inactive)
44 | CCOC(=O)c1cc2n(c1N)-c1ccccc1C2=O | – | -21.5% (inactive)
45 | COC(=O)C1(Cc2ccccc2)C=C2C(=C(C)C(=O)C2C)CN1 (centres undefined) | – | -6.45% (inactive)
46 | COc1ccc(-c2[nH]nc3c2C(c2ccncc2)C(C#N)=C(N)O3)cc1 (centres undefined) | – | -18.9% (inactive)
47 | N#Cc1cccc(-c2nc3cnc(N4CCNCC4)nc3n(C3CC3)c2=O)c1 | – | 170% (inactive)
48 | COc1ccc(N2CCN(C(=O)CSc3ncnc4c3cnn4-c3ccc(OC)cc3)CC2)cc1 | – | -4.24% (inactive)
49 | O=c1cc(-c2ccccc2)nc(N2CCCCC2)[nH]1 | – | -16.5% (inactive)
50 | CS(=O)(=O)N1CCN(C(=O)c2cc3ccccc3oc2=O)CC1 | – | -7.15% (inactive)

Row | Compound | Potency | activity change, negative = inhibition
51 | C[C@]1(C(=O)NCCc2c[nH]c3ccccc23)C=C[C@@H](Cc2ccccc2)N1C(=O)c1ccccc1 | – | 7.45% (inactive)
52 | O=C(c1ccco1)N1CCC2(CC1)CN(c1ncccn1)C2 | – | 2.51% (inactive)
53 | CCN(CC)c1ccc2oc(=O)c(C)nc2c1 | 3.98 µM (active) | –
54 | O=C(NCc1ccccn1)c1c(O)c2c([nH]c1=O)CCCC2 | – | 7.68% (inactive)
55 | CCCc1[nH]nc2c1C(c1ccc(OC(=O)c3ccco3)cc1)C(C#N)=C(N)O2 (centres undefined) | – | -4.83% (inactive)
56 | O=C(Oc1cccnc1)c1cc2ccccc2oc1=O | 20 µM (active) | –
57 | CC(Sc1nc2ccccc2c(=O)n1Cc1ccco1)C(=O)c1ccccc1 (centres undefined) | – | 0.159% (inactive)
58 | CCN1C(=O)/C(=C\N2CCN(c3ccccc3)CC2)SC1=S | – | -0.798% (inactive)
59 | Nc1cc(=O)nc(SCc2ccccc2)n1Cc1ccco1 | – | -3.38% (inactive)
60 | COc1cccc(C(=O)c2cc3ccc(O)cc3oc2=O)c1 | – | -27.7% (inactive)
61 | Cc1ccccc1NC(=O)c1ccccc1 | – | -21.2% (inactive)
62 | CC(=O)Oc1cccc(N2C(=O)CC(Nc3ccc(N4CCOCC4)cc3)C2=O)c1 (centres undefined) | 15.8 µM (active) | –
63 | O=C(CCOc1ccccc1)NCc1ccccc1 | – | 11% (inactive)
64 | COC(=O)C(C(=O)OC)[C@@H]1CCCC(=O)C1 | – | 12% [at 11.4 µM] (inactive)
65 | c1cncc(CNc2ccnc(-c3ccc4c(c3)OCO4)n2)c1 | 25.1 µM (active) | –
66 | COC(=O)N1CCC[C@@]2(CCN(C(=O)NC(C)C)C2)C1 | – | -4.88% (inactive)
67 | COc1ccc(N)c(C)c1 | – | -15.2% (inactive)
68 | Nc1ccc2[nH]cc(CCC(=O)O)c2c1 | – | -22.6% [at 11.4 µM] (inactive)
69 | COc1ccc(-c2nnc(SCC(=O)c3cccs3)o2)c(OC)c1 | – | 16.5% (inactive)
70 | O=C1OCCC=C1[C@@H](O)CCc1ccccc1 | – | -6.14% [at 11.4 µM] (inactive)
71 | CS(=O)(=O)N1CCC2(CC1)CN(Cc1cc(C(F)(F)F)cc(C(F)(F)F)c1)C2 | – | 7.84% (inactive)
72 | Fc1ccc(-c2ccc(-c3nn4c(-c5ccco5)nnc4s3)o2)cc1 | – | -24.2% (inactive)
73 | c1ccc2c(Nc3ccncc3)nc(-c3ccoc3)nc2c1 | – | -3.7% (inactive)
74 | CS(=O)(=O)Nc1cccc(-c2cncnc2Nc2ccccc2)c1 | – | -11.2% (inactive)
75 | CCCN(C/C=C\I)[C@@H]1CCc2cccc(O)c2C1 | – | -1.63% (inactive)

Row | Compound | Potency | activity change, negative = inhibition
76 | CC(=O)OCC1OC(C#CCCCc2ccccc2)C=CC1OC(C)=O (centres undefined) | – | -21.4% [at 11.4 µM] (inactive) and -18.3% [at 11.4 µM] (inactive)
77 | O=C(NCc1ccccn1)c1cc2ccccc2oc1=O | – | -14.8% (inactive)
78 | Cc1cccn2c(=O)c3cc(C#N)c(=NC(=O)c4cccnc4)n(CC4CCCO4)c3nc12 (centres undefined) | 25.1 µM (active) | –
79 | COc1ccc2c(=O)cc(-c3ccccc3)oc2c1O | – | -7.36% (inactive)
80 | N[C@@H](C(=O)O)c1ccc(P(=O)(O)O)cc1 | – | 11% (inactive)
81 | Cc1nnc(SCc2ccc(C(=O)c3ccc(Cl)cc3)o2)n1-c1ccccc1 | – | -28.1% (inactive)
82 | O=C(CSc1nnc(-c2ccc(NS(=O)(=O)c3ccccc3)cc2)o1)NCC1CCCO1 (centres undefined) | – | -10.8% (inactive)
83 | COc1ccc(-n2c(C)nc3c(cnn3-c3ccccc3)c2=O)cc1 | – | -2.25% (inactive)
84 | N#Cc1cc2[nH]c(=O)c(=O)[nH]c2cc1[N+](=O)[O-] | – | -19.4% (inactive)
85 | COCCn1c(=O)c(C)nc2cnc(N(C)C)nc21 | – | -8.66% (inactive)
86 | CC(C)C[C@@H](CC(=O)N[C@@H](CCC(=O)O)CC(=O)O)NC(=O)[C@@H]1CCCC[C@H]1NC(=O)C[C@@H](NC(=O)C[C@H](Cc1c[nH]c2ccccc12)NC(=O)[C@@H]1CCCC[C@H]1N)C(C)C | – | -21.2% (inactive)
87 | c1n[nH]c(NCc2ccc3c(c2)OCO3)n1 | inactive | –
88 | Cn1c(=S)c2[nH]c(SCCCc3ccccc3)nc2n(C)c1=O | – | 7.85% [at 11.4 µM] (inactive)
89 | O=C(c1ccc(F)cc1)C1CCN(CCCCc2ccccc2)CC1 | – | 9.57% (inactive)
90 | Cc1c(O)c(Br)c(C)c(O)c1Br (tested in a mixture with another compound) | 0.398 µM (active) | –
91 | COc1ccc(-n2ncc3c(N4CCc5ccccc54)ncnc32)cc1 | 31.6 µM (active) | –
92 | O=C(NCc1ccco1)c1nc2ncccn2n1 | – | -6.29% (inactive)
93 | Cc1cccc(NC(=O)CSc2nc3c(c(=O)[nH]2)CCC3)c1C | – | 2.6% (inactive)
94 | O=S(=O)(O)CCN1CCOCC1 | – | 0.734% (inactive)
95 | Cc1cccc(C(=O)O)c1 | – | 4.88% (inactive)
96 | CN(C)CCSS(=O)(=O)O | – | 9.41% [at 11.4 µM] (inactive)
97 | COC(=O)[C@@]1(Cc2ccc(OC)cc2)[C@H]2c3cc(C(=O)N4CCCC4)n(Cc4ccc(OC(F)(F)F)cc4)c3C[C@H]2CN1C(=O)c1ccccc1 | – | 5.27% (inactive)
98 | COc1ccc(CC(=O)Nc2ccc(-c3nnc(-c4ccc(C)cc4)o3)cc2)cc1 | 0.251 µM (active) | –
99 | Cc1c(C(=O)N2CCOCC2)[nH]c2ccc(OCc3ccccc3)cc12 | – | -11.1% (inactive)
